We go through 18 compounds from PubChem BioAssay (NCATS).

Results filed as inconclusive are left out. Unmarked numbers belong to inactive results. The source made the active and inactive calls. The call rests on the fitted dose curve; in most records, active means well fitted cell-killing curve with a large enough effect; inconclusive means small, poorly fitted or top-dose-only effect, or effect the other way; inactive means no such curve, though single readings can be large or run the other way.

Experiment [1] can be described thus: Quantitative High-Throughput drug screen in 47 multiple myeloma cell lines against the NCATS MIPE library collection: MM1R_ATCC cell viability assay (AID 1918981). Further: nearly all actives have a fitted effect of over 35% in size. Further: potency means the concentration at half of the fitted maximal effect. The method in brief: (§1)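 Readout: median RLU from CellTiter-Glo after 5 min at room temperature. Preceding step was 48 h drug treatment of 500 cells/well at 37 °C, 5% CO2, with DMSO-only and media-only control wells.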

Experiment [2] is described as follows: Quantitative High-Throughput drug screen in 47 multiple myeloma cell lines against the NCATS MIPE library collection: LP1_DSMZ cell viability assay (AID 1918982). Further: nearly all actives have a fitted effect of over 35% in size. Further: potency means the concentration at half of the fitted maximal effect. Put shortly:
as §1

Experiment [3] is described as follows: Quantitative High-Throughput drug screen in 47 multiple myeloma cell lines against the NCATS MIPE library collection: KMS28PE_JCRB cell viability assay (AID 1918983). Further: nearly all actives have a fitted effect of over 35% in size. Further: potency means the concentration at half of the fitted maximal effect. The method in brief: as §1
Experiment [4] can be described thus: Quantitative High-Throughput drug screen in 47 multiple myeloma cell lines against the NCATS MIPE library collection: KMS34_JCRB cell viability assay (AID 1918985). Further: nearly all actives have a fitted effect of over 40% in size. Further: potency means the concentration at half of the fitted maximal effect. The method in brief: as §1
A short description of experiment [5]: Quantitative High-Throughput drug screen in 47 multiple myeloma cell lines against the NCATS MIPE library collection: OCIMY7_PLB cell viability assay (AID 1918987). Further: potency means the concentration at half of the fitted maximal effect; nearly all actives have a fitted effect of over 65% in size. Put shortly:
as §1

The nature of experiment [6]: Quantitative High-Throughput drug screen in 47 multiple myeloma cell lines against the NCATS MIPE library collection: OCIMY5_PLB cell viability assay (AID 1918988). Further: nearly all actives have a fitted effect of over 65% in size. Further: potency means the concentration at half of the fitted maximal effect. The method in brief: as §1
Experiment [7] can be described thus: Quantitative High-Throughput drug screen in 47 multiple myeloma cell lines against the NCATS MIPE library collection: OPM1_PLB cell viability assay (AID 1918989). Further: nearly all actives have a fitted effect of over 40% in size. Further: potency means the concentration at half of the fitted maximal effect. Put shortly: as §1
Experiment [8] is described as follows: Quantitative High-Throughput drug screen in 47 multiple myeloma cell lines against the NCATS MIPE library collection: SKMM1_PLB cell viability assay (AID 1919863). Further: nearly all actives have a fitted effect of over 35% in size. Further: potency means the concentration at half of the fitted maximal effect. On viability: series mostly up to about 46 µM. As to conditions: SKMM1 myeloma viability, CellTiter-Glo ATP, 48 h; viability: active compounds read low. The method in brief: as §1
Experiment [9] can be described thus: Quantitative High-Throughput drug screen in 47 multiple myeloma cell lines against the NCATS MIPE library collection: L363_DSMZ cell viability assay (AID 1918984). Further: nearly all actives have a fitted effect of over 40% in size. Put shortly:
as §1

The nature of experiment [10]: Quantitative High-Throughput drug screen in 47 multiple myeloma cell lines against the NCATS MIPE library collection: U266_ATCC cell viability assay (AID 1919864). Put shortly:
as §1

As to `CCn1nnc2c(N3CCOCC3)nc(-c3ccc(NC(=O)Nc4ccc(C(=O)N5CCN(C)CC5)cc4)cc3)nc21`, the Potency in [1] was 46.9 nM (active); in [2] it was 46.9 nM (active); in experiment [3], 5.9 nM (active); in [4], 148 nM (active); in experiment [5] it was 3720 nM (active); in [6] it was 469 nM (active). Also, the values for the Potency in experiment [7] and in experiment [8] were 5.9 nM (active) and 59 nM (active), respectively.

With `O=C(O)Cn1nnc(-c2cc(N3CCC(Oc4cc(F)ccc4Br)CC3)no2)n1`, the Potency entry in experiment [1], in [2], in experiment [3] and in [9] was “inactive” throughout. Moreover, in [8], the viability was 126%.

As to `C1Cc2[nH]nc(-c3nn[nH]n3)c2C1`, the Potency entry in [1], in [2], in [3] and in [9] was “inactive” in each case. The viability in experiment [8] was 115%.

With `Clc1cccc(-c2nnnn2Cc2cccnc2)c1Cl`, the Potency entry in experiment [1], in experiment [2], in experiment [3], in experiment [4], in experiment [6] and in [7] was “inactive” throughout. For the same compound, in experiment [5], the Potency is 3720 nM (active).

As to `CC(NCc1ccc2c(c1)nc(NC(=O)c1ccc(-c3cn[nH]c3)s1)n2CC(C)(C)O)C(C)(C)C` (stereo unspecified), the Potency in [1] was 469 nM (active); in [2], 469 nM (active); in experiment [3], 469 nM (active); in experiment [4] it was 372 nM (active); in experiment [5] it was 148 nM (active); in [7] it was 264 nM (active). Moreover, the Potency in experiment [8] is 743 nM (active); in [10] it was 332 nM (active).

As for `O=C(NCCCNc1nc(Nc2cccc(NC(=O)N3CCCC3)c2)ncc1I)c1cccs1`, the Potency in experiment [1] was 20900 nM (active); in [2], 18700 nM (active); in experiment [3], 18700 nM (active); in [4], 1050 nM (active); in [5] it was 1870 nM (active); in experiment [6] it was 13200 nM (active). Also, the Potency is 3720 nM (active) in experiment [7], 20900 nM (active) in experiment [8] and 18700 nM (active) in experiment [10].

For the compound `CC1(O)CC(c2nc(-c3ccc4ccc(-c5ccccc5)nc4c3)c3c(N)nccn23)C1` (stereo unspecified), the Potency is 187 nM (active) in [1]; 235 nM (active) in experiment [2]; 264 nM (active) in [3]; 590 nM (active) in experiment [4]; 209 nM (active) in experiment [5]; 235 nM (active) in [6]. Further, in experiment [7], the Potency is 18700 nM (active).

Regarding `Cc1cn2cc(C(=O)N(C)CCO)cc(N[C@@H]3CCOc4cccc(C)c43)c2n1`, the Potency result in [1], in experiment [2], in experiment [3], in experiment [4] and in experiment [6] was “inactive” in each case.

In the case of `Nc1nc(Nc2ccc(S(N)(=O)=O)cc2)nn1C(=O)c1c(F)cccc1F`, the Potency in [1] is 6620 nM (active); in [2], 8330 nM (active); in experiment [3], 8330 nM (active); in experiment [4] it was 8330 nM (active); in experiment [5], 3320 nM (active); in experiment [6], 7430 nM (active). Further, the Potency in experiment [7] is 7430 nM (active); in [8], 10500 nM (active); in experiment [10], 7430 nM (active).

Regarding `Cn1c2ccccc2c2c3c(c4c5ccccc5n(CCC#N)c4c21)CNC3=O`, the Potency is 1660 nM (active) in [1]; 14800 nM (active) in experiment [2]; 14800 nM (active) in [3]; 3720 nM (active) in experiment [4]; 590 nM (active) in [5]; 5900 nM (active) in experiment [6]. The figures for the Potency in [7], in experiment [8] and in experiment [10] were 296 nM (active), 8330 nM (active) and 4690 nM (active), respectively.

Regarding `CNC(=O)c1cc(Oc2ccc(NC(=O)Nc3cc(C(C)(C)C)nn3-c3ccc4ncccc4c3)c(F)c2)ccn1`, the Potency in experiment [1] was 7430 nM (active); in [2] it was 10500 nM (active); in [3] it was 9350 nM (active); in experiment [4], 7430 nM (active); in experiment [5] it was 6620 nM (active); in experiment [6], 6620 nM (active). Besides, the results for the Potency in experiment [7], in experiment [8] and in experiment [10] were 5260 nM (active), 14800 nM (active) and 13200 nM (active), respectively.

For `CCC1=C[C@@H]2CN(C1)Cc1c([nH]c3ccccc13)[C@@](C(=O)OC)(c1cc3c(cc1OC)N(C)[C@@H]1[C@@](O)(C(=O)OC)[C@H](OC(C)=O)[C@]4(CC)C=CCN5CC[C@]31[C@@H]54)C2`, the Potency is 187 nM (active) in experiment [1]; 33.2 nM (active) in [2]; 20.9 nM (active) in experiment [3]; 16.6 nM (active) in experiment [4]; 166 nM (active) in [5]; 6.6 nM (active) in [6]. Besides, the Potency in experiment [8] is 23.5 nM (active).

`Cc1cc(Nc2cc(NC(=O)c3c(Cl)cccc3Cl)ccn2)nc(N)n1`: the Potency was 469 nM (active) in experiment [1]; 418 nM (active) in experiment [2]; 26400 nM (active) in experiment [3]; 1180 nM (active) in experiment [4]; 590 nM (active) in experiment [5]; 6620 nM (active) in [10].

As to `O=c1[nH]c(=O)n(C2CCCO2)cc1F` (stereo unspecified), the Potency result in [1], in [2], in [3], in experiment [4] and in [7] was “inactive” each time.

Consider `CC(C)(O)c1cc2nc(-c3cnc(N)nc3)nc(N3CCOCC3)c2s1`, for which the Potency in experiment [1] was 66.2 nM (active); in experiment [2] it was 13.2 nM (active); in experiment [3], 37.2 nM (active); in [4], 37.2 nM (active); in [5], 372 nM (active); in [6], 105 nM (active). In addition, the Potency was 166 nM (active) in experiment [7], 235 nM (active) in experiment [8] and 105 nM (active) in experiment [10].

On to `COc1cc(=C2C=c3ccccc3=N2)[nH]c1=Cc1[nH]c(C)cc1C`, for which the Potency in experiment [1] was 1050 nM (active); in experiment [2], 743 nM (active); in experiment [3], 1660 nM (active); in experiment [4], 1480 nM (active); in [5] it was 1480 nM (active); in [7] it was 5900 nM (active). For the same compound, the Potency in [8] was 4180 nM (active).

As for `CCCCc1nc2cc(C=CC(=O)NO)ccc2n1CCN(CC)CC`, the Potency was 235 nM (active) in experiment [1]; 74.3 nM (active) in [2]; 526 nM (active) in [3]; 372 nM (active) in experiment [4]; 935 nM (active) in experiment [5]; 41.8 nM (active) in [6]. For the same compound, the Potency in [7] was 148 nM (active); in [8], 590 nM (active); in [10], 935 nM (active).

In the case of `COc1ccc(CC2SC(=O)NC2=O)cc1C(=O)NCc1ccc(C(F)(F)F)cc1` (stereo unspecified), the Potency entry in [1], in experiment [2], in experiment [3], in [4] and in [6] was “inactive” throughout. Besides, in [7], the Potency was 6620 nM (active). Moreover, in experiment [8], the viability is 115%.
